In PubChem BioAssay AID743279 (National Center for Advancing Translational Sciences (NCATS), 2014) one finds activity change data, which are given here for 89 compounds.

Each structure is given as a SMILES string. The whole screen tested about 360,000 compounds, of which about 17,000 (4.7%) were called active. Not shown: some 5% with an inconclusive outcome. Rule as the data show it: active = activity change below about -50%; inconclusive = mostly about -30% to -49%; inactive = weaker than that. Shown is part of a subset that was picked to be rich in actives.
% is scaled to controls: 0 for no effect and ±100 for the full control effect.

The nature of this assay: qHTS for Inhibitors of Inflammasome Signaling: IL-1-beta AlphaLISA Primary Screen. The note with it: THP-1 LPS/ATP IL-1B secretion, 16 h; at 57.5 µM, hits give low values. The gist of the method:
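THP-1 cells pretreated 1 hr with compounds (up to 57.5 uM final), then stimulated with LPS (250 ng/mL final) plus ATP (1.25 mM final); secreted IL-1B measured by AlphaLISA after 16 hr, decreased signal indicating inhibition.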
A general note: Quantitative high-throughput screening tests each substance at several concentrations.
Turning to `N#C/C(=C/c1ccc(N2CCOCC2)o1)C(=O)N1CCOCC1`, the activity change was -6.13% (inactive).

Turning to `CC(=O)N=c1ncn(CC(COC(C)=O)OC(C)=O)c2nc[nH]c12` (centres undefined), the activity change is -17.6% (inactive).

With `COc1ccc(-c2csc(Nc3ccc(O)cc3)n2)cc1`, the activity change was -79.3% (active).

On to `O=C(Nc1cccc(-c2nc3ncccc3o2)c1)c1ccco1`, for which the activity change was -57% (active).

For `Cc1ccc(N(NC(=O)C(C)(C)O)C(=O)c2ccccc2)cc1C`, the activity change is 38.2% (inactive).

`CC1(C)CC(CC(=O)O)C(=O)O1` (centres undefined): the activity change was -17% (inactive).

Consider `Cc1cc(C)c2cc(CN(Cc3nnnn3Cc3ccc(F)cc3)C3CCCC3)c(=O)[nH]c2c1`, for which the activity change is 7.62% (inactive).

Regarding `CCN1C(=O)C(CC(=O)Nc2cc(C)ccc2C)SC1=Nc1ccc(S(N)(=O)=O)cc1` (centres undefined), the activity change was -5.39% (inactive).

As to `COc1cccc(CNc2nc(NCc3cccs3)nc3ccsc23)c1`, the activity change was -4.63% (inactive).

With `Cc1cc(F)ccc1S(=O)(=O)Nc1ccc(C(=O)N(C)Cc2ccco2)cc1`, the activity change is -8.26% (inactive).

Take `CCCCn1c(-c2cccc(C)c2)nc2cc3[nH]c(=O)c(C(C)C)nc3cc21`: the activity change is -61% (active).

Turning to `Cc1cc(NC(=O)c2cc3ccccc3o2)no1`, the activity change is 45.3% (inactive).

As to `N#C/C(=C(\O)C(F)(F)F)c1nnc2n1CCCCC2`, the activity change was 11.5% (inactive).

For the compound `Fc1ccccc1COc1ccccc1CNCc1ccncc1`, the activity change was -61.1% (active).

Regarding `O=C(Nc1ccccc1)OCc1cn(-c2ccc(Cl)cc2)nn1`, the activity change is 33.8% (inactive).

For the compound `O=C(/C=C/c1ccc(N2CCOCC2)cc1)c1ccccc1`, the activity change is -239% (active).

`Cc1sc2ncnc(N3CCC(C(=O)NNC(=O)c4ccc(F)cc4)CC3)c2c1C`: the activity change was -23.3% (inactive).

As to `COc1cccc2c1OCC(CN1CCN(C3CCCCC3)C(CCO)C1)=C2` (centres undefined), the activity change is 18.2% (inactive).

`Cc1ccc(-c2c(N)nc3ncccn23)cc1`: the activity change is 7.85% (inactive).

For the compound `Cc1cccc(CC(=O)N2CCN=C2SCc2ccc([N+](=O)[O-])cc2)c1`, the activity change is -73.1% (active).

Take `O=C(Nc1ccccc1)c1nnsc1S(=O)(=O)c1ccc(Cl)cc1`: the activity change is -53.3% (active).

Take `O=S1(=O)C[C@@H](N2CCN(CCO)CC2)[C@H](COCc2ccccc2)N1`: the activity change was -19.7% (inactive).

For `CCOC(=O)[C@]12CCCC=C1N(CCC1=CCCCC1)C(=O)[C@H](CC(=O)N1CCSCC1)C2`, the activity change was 15.1% (inactive).

As for `Nn1c(SCC(=O)Nc2nccs2)nncc1=O`, the activity change was 9.24% (inactive).

For `CCOC(=O)CSc1nc2ccc(C)cc2n2cnnc12`, the activity change is -55.9% (active).

Regarding `COc1cc(C(=O)N2CCN(S(=O)(=O)c3ccc(C(C)C)cc3)CC2)ccc1OCC(=O)N1CCOCC1`, the activity change was -21.1% (inactive).

Turning to `Cc1ccc(S(=O)(=O)c2cc3c(=O)n4cccc(C)c4nc3n(CCc3ccccc3)c2=N)cc1C`, the activity change is 20.8% (inactive).

Turning to `O=C1OC[C@@H]2CCCN2C(=O)[C@H](CC(=O)N(CCO)Cc2ccccc2)C/C=C\CC[C@@H]1Cc1ccc(F)cc1`, the activity change is -27.7% (inactive).

Consider `Cn1c(NCc2cccnc2)nc2cc(-c3ccc(F)cc3)sc2c1=O`, for which the activity change is 4.79% (inactive).

For `O=C(Nc1cccc2c1CCCC2)C1CCN(C(=O)NC2CCCCC2)CC1`, the activity change is 15.3% (inactive).

In the case of `COc1cc(C(=O)NCC2(c3ccccc3)CCCC2)ccc1OC(C)C`, the activity change was -0.814% (inactive).

As for `CC(=O)Nc1ccc(Nc2cc(C)nc(Nc3ccc(NC(C)=O)cc3)n2)cc1`, the activity change is 0.0358% (inactive).

`Cn1c(CCN2CCN(c3ccccn3)CC2)nc2cc(NS(=O)(=O)c3ccc(F)cc3)ccc21`: the activity change was -12.9% (inactive).

As for `Cc1cccc(S(=O)(=O)N(C)C[C@H]2OCc3cnnn3CCCC(=O)N([C@@H](C)CO)C[C@H]2C)c1`, the activity change is 16.6% (inactive).

On to `O=C1C2C3C=CC(C3)C2C(=O)N1c1ccc(-c2nc3ccccc3c(=O)o2)cc1` (centres undefined), for which the activity change was -10.4% (inactive).

As for `CCOc1cc2[nH]c(=S)n(Cc3ccc(C(=O)NCCOC)cc3)c(=O)c2cc1OCC`, the activity change was 0% (inactive).

As for `Cc1cccc(NC(=S)NCCN(C2CCCCC2)C2CCCC2)c1`, the activity change was -63.3% (active).

Consider `CC(C)(C)c1cc(=O)n2c(nc3ccccc32)[nH]1`, for which the activity change was -74.5% (active).

Regarding `COc1ccc(CCn2c(=N)c(C(=O)NCC3CCCO3)cc3c(=O)n4cccc(C)c4nc32)cc1OC` (centres undefined), the activity change is -11.6% (inactive).

As for `Nc1[nH]c(C(=O)c2ccccc2)c(-c2ccncc2)c1C(=O)NCc1cccc2ccccc12`, the activity change was 7.69% (inactive).

With `CC1(C(=O)NCc2ccc3c(c2)OCO3)CCN1CCc1ccccc1` (centres undefined), the activity change was 10.6% (inactive).

`O=C1C(Cl)=C(Oc2ccccc2)C(=O)c2ccccc21`: the activity change was -18% (inactive).

As to `CCNC(=S)NNC(=O)C1CCN(Cc2ccccc2)CC1`, the activity change is -12.8% (inactive).

Consider `CC(C)n1cnc2c(Nc3cccc(Cl)c3)nc(N(CCO)CCCO)nc21`, for which the activity change was -97.4% (active).

Turning to `COCCCn1c(=O)/c(=C/c2ccccc2OC(C)C)s/c1=C(\C#N)C(=O)Nc1ccc(C(=O)O)cc1`, the activity change is -11.6% (inactive).

For the compound `NNC(=O)C1CCCn2c1nc1sc3c(c1c2=O)CCCC3` (centres undefined), the activity change was 0% (inactive).

Consider `COc1ccc(-c2ccc(CN3C(CC(C)C)C(=O)N(Cc4cn(CC5CCCCC5)nn4)CCS3(=O)=O)cc2)cc1` (centres undefined), for which the activity change was 18.2% (inactive).

As to `CCOC(=O)c1cc2cc3ccccc3cc2oc1=O`, the activity change was -12.5% (inactive).

With `COc1ccc(CC(=O)Nc2ccccc2NC(=O)c2ccco2)cc1OC`, the activity change was 12.9% (inactive).

As to `N#Cc1cccc(NC(=O)CN2CCCCCC2)c1`, the activity change is -4.14% (inactive).

Consider `CCOc1ccc(/C=N/OCC(=O)NCc2cccs2)cc1`, for which the activity change was -0.513% (inactive).

In the case of `O=c1c(-c2ccc(Cl)cc2)[n+]([O-])c2ccccc2n1OCc1nc2ccccc2[nH]1`, the activity change is 14.2% (inactive).

Consider `O=C(NCc1ccccc1Cl)c1csc([C@@H]2O[C@H](CO)[C@@H](O)[C@H]2O)n1`, for which the activity change is 6.54% (inactive).

Turning to `CCN(CC(=O)Nc1ccc(NC(C)=O)cc1)C(=O)C1CC(=O)N(c2ccc3c(c2)OCCO3)C1` (centres undefined), the activity change was -4.3% (inactive).

For the compound `NC1=NC(=O)S/C1=C\c1ccc(O)cc1`, the activity change is -9.74% (inactive).

`Cc1ccc(C)c(NC(=S)NNC(=S)Nc2ccc(C(C)C)cc2)c1`: the activity change was -52.5% (active).

Take `CCC(=O)N1CCCC1(C)C(=O)Nc1ccc2c(c1)CCN2C(C)=O` (centres undefined): the activity change was -2.74% (inactive).

As for `COCCCNC(=O)Cc1ccc(-n2c(C)nc3cccnc32)cc1`, the activity change was 22.7% (inactive).

Consider `COc1cc(/C=C/C(=O)OCC(=O)Nc2cccc(Oc3ccccc3)c2)ccc1O`, for which the activity change was 15.2% (inactive).

Take `Cc1nc2ccccc2c(-c2ccccc2)c1C(=O)c1ccccc1`: the activity change was 29.5% (inactive).

As for `CC(C)Cc1nnc(N)s1`, the activity change was -2.84% (inactive).

In the case of `CC(OC(=O)c1ccc(NC(=O)CC#N)cc1)C(=O)Nc1ccc(S(=O)(=O)N2CCCC2)cc1` (centres undefined), the activity change is -25.9% (inactive).

Turning to `COCCNc1ccc(-c2n[nH]c(=O)c3ccccc23)cc1[N+](=O)[O-]`, the activity change was 20.3% (inactive).

Take `CCCCn1c(N)c(N(CC(C)C)C(=O)c2ccc(Br)o2)c(=O)[nH]c1=O`: the activity change is -3.41% (inactive).

As to `COc1ccc(NS(=O)(=O)c2cc(NC(=O)CC(=O)c3ccc([N+](=O)[O-])cc3)ccc2C)cc1`, the activity change was -19.6% (inactive).

Regarding `C/C=C/c1ccc(OCCOc2ccc(C=O)cc2OC)c(OC)c1`, the activity change is 3.9% (inactive).

`COc1cccc(NC(=O)CN(C)C(=O)/C=C/c2cn(-c3ccccc3)nc2-c2cccs2)c1`: the activity change is -24.8% (inactive).

For `CNC(=O)C1CN(C(=O)c2cccc(S(=O)(=O)N3CCc4ccccc43)c2)c2ccccc2O1` (centres undefined), the activity change was 31.5% (inactive).

`O=C(CSCc1ccc([N+](=O)[O-])cc1)Nc1cccc(C(=O)Nc2ccccc2C(=O)O)c1`: the activity change is 13.4% (inactive).

As to `C=CCn1c2ccccc2c2nnc(SCc3[nH]c(=O)[nH]c3C(=O)CCCCC(=O)OCC)nc21`, the activity change is -80.5% (active).

Turning to `CCCNC(=O)c1cc(C2CCCCN2S(=O)(=O)c2cn(C)cn2)on1` (centres undefined), the activity change was 1.68% (inactive).

Regarding `CC(C)c1cc(C(=O)N/N=C/C(Br)=C/c2ccccc2)n[nH]1`, the activity change was -78.1% (active).

With `Cc1cccc(NC(=O)CSc2nc3[nH]ncc3c(=O)[nH]2)c1`, the activity change was 9.71% (inactive).

Turning to `N#CC1(Nc2ccc3c4c(cccc24)CC3)CCCCC1`, the activity change is 0% (inactive).

As to `CN(CCO)C(=O)c1nc[nH]c1C(=O)N(C)Cc1ccccc1`, the activity change was 26.2% (inactive).

As to `Cc1nc(SCc2ccc(F)cc2)c([N+](=O)[O-])[nH]1`, the activity change is 15.4% (inactive).

As to `CCCOC(=O)c1ccc(N2C(=O)c3ccccc3C2=O)cc1`, the activity change is 17.6% (inactive).

As for `COc1ccc2nc(N3C(=O)C(O)=C(C(=O)c4ccco4)C3c3ccco3)sc2c1` (centres undefined), the activity change is 23.2% (inactive).

With `O=C(CSc1nc(C2CC2)nc2ccccc12)Nc1ccc2c(c1)OCCO2`, the activity change was -71.5% (active).

As for `CC(Oc1cccc(NC(=O)c2cccs2)c1)C(=O)c1ccccc1` (centres undefined), the activity change is -60.1% (active).

`CCC(=O)Nc1nc2ccccc2n1Cc1ccccc1C`: the activity change is -56% (active).

Consider `COc1cc(C(=O)NNC(=O)CN2C(=O)NC3(CCCC3)C2=O)cc(OC)c1OC`, for which the activity change is -7.47% (inactive).

With `Cc1nc(N2CCC(C)CC2)c2c(C)c(C(=O)Nc3cc(F)ccc3C)sc2n1`, the activity change was -93.6% (active).

Take `Nc1ccc(C(=O)Nc2ccccc2N)cc1`: the activity change is -21% (inactive).

For `COc1cc(C#Cc2ccc3cc(CCCO)oc(=O)c3c2)cc(OC)c1`, the activity change is 0% (inactive).

Take `O=C1CCC(=O)N1CCC(=O)N(C(=O)NC1CCCCC1)C1CCCCC1`: the activity change was -5.97% (inactive).

For the compound `Cn1c(Nc2ccc(F)cc2)nc2cc(-c3ccsc3)sc2c1=O`, the activity change is 19.8% (inactive).

Consider `OCc1ccc(OCCCOc2cccc3cccnc23)cc1`, for which the activity change was -1.1% (inactive).

As for `CCN(CC)S(=O)(=O)c1ccc(NC(=O)c2cnc(C)cn2)cc1`, the activity change was 57% (inactive).
